{"source": "PubChem BioAssay (Tox21)", "note": "“And” between values parts separate entries of the source, which are not always exact repeats. Equal values may be shown once. Inconclusive results are not listed. A call without a number means that no potency is given here. A structure can be active in one record and inactive in another. The source made the active and inactive calls. Calls follow the shape of the dose curve; as a rule, active = well fitted cell-killing curve with a large enough effect in the repeat runs; inconclusive = weak or mixed curves, or effect the other way; inactive = no such curve, though single readings can be large or run the other way. Potency is read from the fitted curve at half-maximal effect.", "data": [{"assay": "qHTS assay to identify small molecule agonists of the estrogen receptor alpha (ER-alpha) signaling pathway in the presence of an antagonist - cell viability counter screen (AID 1259386);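 also: cells exposed to compounds for 22 h at 37 °C before the viability read; nearly all actives have a fitted effect of over 30% in size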", "conditions": "VM7Luc4E2 viability, CellTiter-Fluor fluorescence, 22 h; series mostly up to 92.4 µM; activity change, negative = cytotoxicity: at the top concentration", "method_in_brief": "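ICI-182,780 at 10.0nM final accompanies the compound titration (15 concentrations, 22hr, 37C) on VM7Luc4E2 cells. The CellTiter-Fluor fluorescence readout runs in the same wells as the luciferase assay.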", "values": [{"compound": "Oc1ccccc1", "Potency": "inactive"}, {"compound": "CC/C(=C(\\c1ccccc1)c1ccc(OCCN(C)C)cc1)c1ccccc1", "Potency": "inactive and 61.6 µM (active)"}, {"compound": "O=c1[nH]cc(F)c(=O)[nH]1", "Potency": "inactive"}, {"compound": "Nc1ccc(O)c([N+](=O)[O-])c1", "Potency": "43.3 µM (active)"}, {"compound": "CN1CCC[C@H]1c1cccnc1", "Potency": "inactive"}, {"compound": "NC(=O)n1c(O)c(C(=O)c2cccs2)c2cc(Cl)ccc21", "Potency": "29.8 µM (active)"}, {"compound": "O=C1c2c(O)cccc2Cc2cccc(O)c21", "Potency": "inactive"}, {"compound": "CN[C@H]1CC[C@@H](c2ccc(Cl)c(Cl)c2)c2ccccc21", "activity change, negative = cytotoxicity": "0.392% [at 42.5 µM] (inactive)"}, {"compound": "O=C1O[C@H]([C@@H](O)CO)C(O)=C1O", "Potency": "inactive"}, {"compound": "CCCCC(CC)C(=O)O", "note": "(centres undefined)", "Potency": "inactive"}, {"compound": "C[C@](N)(Cc1ccc(O)c(O)c1)C(=O)O", "Potency": "inactive and 54.3 µM (active)"}, {"compound": "COc1ccc(CN(CCN(C)C)c2ccccn2)cc1", "Potency": "inactive"}, {"compound": "CC(O)(P(=O)(O)O)P(=O)(O)O", "Potency": "inactive"}, {"compound": "Nc1ccc([N+](=O)[O-])cc1O", "Potency": "27.3 µM (active)"}]}]}
